This passage reports growth results from PubChem BioAssay (NCI).

The panel holds about 83,000 compounds, 20% with a hit somewhere; the sample as a whole holds those more often.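 Growth was measured after 48 h exposure to one concentration of compound in 96-well plates. Values under 10 count as active.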 Values without a mark were called inactive. Active and inactive are the calls of the source.

Common to all, as to assay: NCI-60 one-dose screen, 48 h (100 = growth as untreated, 0 = no growth, -100 = all killed)
One assay concerns SK-MEL-2 melanoma. The settings on record: 10 µM unless noted.
Another assay has as its system EKVX NSCLC. The settings on record: 10 µM unless noted.
Another assay has as its system SN12C renal. The settings on record: 10 µM unless noted.
The subject of another assay is UO-31 renal. The following applies: 10 µM unless noted.
Another assay relates to TK-10 renal. The following applies: 10 µM unless noted.
Another assay has as its system ACHN renal. The settings on record: 10 µM unless noted.
For a further assay, the system named is CAKI-1 renal. The following applies: 10 µM unless noted.
For another assay, the system named is A498 renal. The following applies: 10 µM unless noted.
The next assay concerns MOLT-4 leukemia. The following applies: 10 µM unless noted.
In a further assay the test system is SR leukemia. The settings on record: 10 µM unless noted.
For a further assay, the system named is RPMI-8226 leukemia. The following applies: 10 µM unless noted.
The test system of the next assay is OVCAR-8 ovarian. The settings on record: 10 µM unless noted.
For the next assay, the system named is OVCAR-5 ovarian. The following applies: 10 µM unless noted.
A further assay deals with OVCAR-4 ovarian. The settings on record: 10 µM unless noted.
The next assay relates to SK-OV-3 ovarian. The following applies: 10 µM unless noted.
In a further assay the test system is IGROV1 ovarian. The following applies: 10 µM unless noted.
The next assay has as its system HS 578T breast. The settings on record: 10 µM.
Another assay concerns NCI/ADR-RES ovarian. The following applies: 10 µM unless noted.
A further assay deals with CCRF-CEM leukemia. The settings on record: 10 µM unless noted.
The test system of another assay is OVCAR-3 ovarian. The settings on record: 10 µM unless noted.

`COc1ccc(/C(=C\c2ccc3c(c2)OCO3)C(=O)Nc2nc3ccc(F)cc3s2)cc1OC`: the growth is 95.7% in the assay on SK-MEL-2 melanoma; 103% with EKVX NSCLC; 115% in the assay on SN12C renal; 68.5% in the assay on UO-31 renal; 119% in the assay with TK-10 renal; 97.5% in the assay on ACHN renal. The growth in the assay on CAKI-1 renal was 86.5%; in the assay with A498 renal, 98.3%; with MOLT-4 leukemia, 94.4%; in the assay with SR leukemia, 92.5%; in the assay on RPMI-8226 leukemia, 102%; in the assay on OVCAR-8 ovarian it was 110%. In addition, the growth with OVCAR-5 ovarian is 104%; in the assay on OVCAR-4 ovarian, 93.8%; in the assay on SK-OV-3 ovarian, 100%; in the assay on IGROV1 ovarian, 95.8%; in the assay with HS 578T breast, 104%; in the assay with NCI/ADR-RES ovarian, 123%.
In the case of `CCCc1cc2c(cc1CN(Cc1cc3c(cc1CCC)OCO3)C(=N)OCC)OCO2`, the growth was 81.3% in the assay with SK-MEL-2 melanoma; 75% in the assay on EKVX NSCLC; 80% in the assay with SN12C renal; 67.3% in the assay on UO-31 renal; 72.9% in the assay with TK-10 renal; 90.4% with ACHN renal. The growth is 83.5% in the assay with CAKI-1 renal; 97.6% with A498 renal; 80.4% with CCRF-CEM leukemia; 91.2% in the assay with SR leukemia; 55.2% in the assay with RPMI-8226 leukemia; 82.4% in the assay on OVCAR-8 ovarian. The growth in the assay on OVCAR-5 ovarian is 98.9%; in the assay on OVCAR-4 ovarian, 77.9%; with SK-OV-3 ovarian it was 92.7%; with IGROV1 ovarian, 63.3%; in the assay with OVCAR-3 ovarian it was 69.1%; with HS 578T breast, 73.1%. The growth in the assay with NCI/ADR-RES ovarian is 91.2%.
Turning to `COc1ccc(NC(=O)/C=C/c2ccc(Cl)c(Cl)c2)cn1`, the growth in the assay on SK-MEL-2 melanoma is 101%; in the assay with EKVX NSCLC, 83.7%; in the assay with SN12C renal, 88.9%; in the assay on UO-31 renal, 74.1%; with TK-10 renal, 78.3%; in the assay on ACHN renal, 93.4%. Further, the growth with CAKI-1 renal is 59.3%; in the assay on A498 renal it was 65.6%; in the assay on CCRF-CEM leukemia, 32.9%; in the assay on SR leukemia, 95.2%; in the assay with RPMI-8226 leukemia it was 49.7%; in the assay with OVCAR-8 ovarian, 61.1%. Also, the growth with OVCAR-5 ovarian is 84.6%; in the assay with OVCAR-4 ovarian it was 20.5%; with SK-OV-3 ovarian it was 101%; in the assay with IGROV1 ovarian, 67.8%; in the assay on OVCAR-3 ovarian, 96.6%; with HS 578T breast it was 92.6%. For the same compound, in the assay with NCI/ADR-RES ovarian, the growth was 1.03% (active).
Regarding `CC(C)=CCC[C@H](C)c1ccc(C)c2c1OCN(CCO)C2`, the growth is 99.2% in the assay with SK-MEL-2 melanoma; 97.2% in the assay with EKVX NSCLC; 79.6% in the assay on SN12C renal; 42.4% in the assay with UO-31 renal; 88.4% in the assay on TK-10 renal; 90.1% with ACHN renal. Further, the growth in the assay with CAKI-1 renal was 91.6%; in the assay on A498 renal it was 47.2%; with CCRF-CEM leukemia it was 87.5%; in the assay with MOLT-4 leukemia, 101%; in the assay with RPMI-8226 leukemia, 83.2%; in the assay on OVCAR-8 ovarian it was 86.3%. For the same compound, the growth in the assay with OVCAR-5 ovarian was 83.7%; in the assay on OVCAR-4 ovarian, 79%; with SK-OV-3 ovarian it was 105%; in the assay with OVCAR-3 ovarian it was 86.1%; with HS 578T breast it was 75.6%; in the assay with NCI/ADR-RES ovarian, 73.5%.
`N=c1n(Cc2ccccc2)c(N)cc(=O)n1Cc1ccccc1`: the growth in the assay with SK-MEL-2 melanoma is 94.6%; in the assay on EKVX NSCLC, 0.834% (active); with SN12C renal, 12.8%; in the assay on UO-31 renal, 13.4%; in the assay with TK-10 renal it was 16.4%; in the assay with ACHN renal, 4.21% (active). For the same compound, the growth was 0.138% (active) in the assay on CAKI-1 renal; 40.6% in the assay on A498 renal; 21.4% in the assay on CCRF-CEM leukemia; 1.6% (active) in the assay on SR leukemia; 42.6% with RPMI-8226 leukemia; 20% with OVCAR-8 ovarian. In addition, the growth in the assay on OVCAR-5 ovarian is 68.8%; in the assay with OVCAR-4 ovarian it was 34.1%; in the assay on SK-OV-3 ovarian it was 21.4%; in the assay on IGROV1 ovarian, 37.9%; in the assay on OVCAR-3 ovarian, 0.156% (active); in the assay with HS 578T breast, -1.73% (active). For the same compound, the growth in the assay on NCI/ADR-RES ovarian is 10.6%.
Consider `Cc1c(O)c(=O)n(-c2ccccc2)n1C`, for which the growth is 112% in the assay on SK-MEL-2 melanoma; 120% in the assay with EKVX NSCLC; 98.2% in the assay with SN12C renal; 79.6% in the assay on UO-31 renal; 112% with TK-10 renal; 96.5% in the assay on ACHN renal. Besides, the growth was 107% in the assay with CAKI-1 renal; 120% in the assay on A498 renal; 118% with CCRF-CEM leukemia; 91.4% in the assay with SR leukemia; 104% in the assay on RPMI-8226 leukemia; 109% with OVCAR-8 ovarian. The growth is 87.2% in the assay with OVCAR-5 ovarian; 111% in the assay with OVCAR-4 ovarian; 105% in the assay with SK-OV-3 ovarian; 117% in the assay on IGROV1 ovarian; 127% with HS 578T breast; 105% with NCI/ADR-RES ovarian.
Turning to `CCc1ccc(Nc2ncnc3c2cnn3-c2cccc(Br)c2)cc1`, the growth in the assay on SK-MEL-2 melanoma was 108%; in the assay with EKVX NSCLC, 102%; in the assay with SN12C renal, 101%; with UO-31 renal it was 85.6%; with TK-10 renal, 107%; in the assay on ACHN renal, 108%. For the same compound, the growth in the assay with CAKI-1 renal is 89.3%; with CCRF-CEM leukemia it was 131%; with MOLT-4 leukemia it was 101%; in the assay on SR leukemia, 108%; in the assay on RPMI-8226 leukemia, 117%; with OVCAR-8 ovarian it was 93.3%. Moreover, the growth with OVCAR-5 ovarian is 102%; with OVCAR-4 ovarian, 105%; with SK-OV-3 ovarian it was 104%; in the assay with IGROV1 ovarian, 113%; in the assay on NCI/ADR-RES ovarian, 100%.
As to `CC(=O)N[C@@H](CCC(N)=O)C(=O)O`, the growth with SK-MEL-2 melanoma is 118%; with EKVX NSCLC, 107%; in the assay on SN12C renal, 85.7%; with UO-31 renal, 65.7%; with TK-10 renal, 107%; in the assay with ACHN renal it was 94.7%. Further, the growth with CAKI-1 renal is 73.8%; with A498 renal, 86.6%; with MOLT-4 leukemia it was 95.3%; with SR leukemia, 104%; in the assay with RPMI-8226 leukemia it was 107%; with OVCAR-8 ovarian, 98.8%. For the same compound, the growth in the assay with OVCAR-5 ovarian is 111%; in the assay with OVCAR-4 ovarian, 111%; in the assay on SK-OV-3 ovarian, 96.7%; in the assay on IGROV1 ovarian, 84.9%; in the assay with OVCAR-3 ovarian, 102%; with HS 578T breast, 81.7%. Besides, in the assay with NCI/ADR-RES ovarian, the growth was 98.9%.
